# Laboratory results taken from PubChem BioAssay (Tox21).
# “And” between values parts separate entries of the source, which are not always exact repeats. Identical values can stand only once. Some structures have more than one record in an assay (separate samples or runs), and their calls can disagree. The source made the active and inactive calls. Where a call stands in place of a potency, no number is given. Unless noted, the call rests on the fitted dose curve; in most records, active means well fitted curve in the direction sought with a large enough effect in the repeat runs; inconclusive means weak or mixed curves; inactive means no such curve, though single readings can be large; an effect the other way counts as inactive or inconclusive.
# Legend:
# [1] = test system: thyroid hormone receptor (rat, GH3 cells); assay: qHTS assay to identify small molecule agonists of the thyroid receptor (TR) signaling pathway (AID 743066; calls by dose curve)
# [2] = qHTS assay to identify small molecule antagonists of the estrogen receptor alpha (ER-alpha) signaling pathway - cell viability counter screen (AID 743074; calls by dose curve;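 further: HEK293 cells carrying ER-alpha-UAS-bla reporter stimulated with 17beta-estradiol; nearly all actives have a fitted effect of over 45% in size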; further: potency means the concentration at half of the fitted maximal effect)
# [3] = qHTS assay to identify small molecule antagonists of the estrogen receptor alpha (ER-alpha) signaling pathway using the BG1 cell line - cell viability counter screen (AID 743081);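 further: compound given together with 17beta-estradiol as the ER stimulus; series mostly up to about 70 µM; nearly all actives have a fitted effect of over 45% in size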
# [4] = qHTS assay to identify aromatase inhibitors - cell viability counter screen (AID 743084);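 further: cells stimulated with testosterone during compound exposure; nearly all actives have a fitted effect of over 55% in size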; further: potency means the concentration at half of the fitted maximal effect
# [5] = target: Aryl hydrocarbon receptor (Homo sapiens) (UniProt P35869); assay: qHTS assay to identify small molecule that activate the aryl hydrocarbon receptor (AhR) signaling pathway (AID 743085); further: nearly all actives have a fitted effect of over 15% in size; further: potency means the concentration at half of the fitted maximal effect;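 on activation: HG2L7.5c1 human HepG2 liver cells with stably integrated DRE-driven firefly reporter; series mostly up to about 70 µM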
# Chain of Aryl hydrocarbon receptor (Homo sapiens) (P35869 whole entry, looked up): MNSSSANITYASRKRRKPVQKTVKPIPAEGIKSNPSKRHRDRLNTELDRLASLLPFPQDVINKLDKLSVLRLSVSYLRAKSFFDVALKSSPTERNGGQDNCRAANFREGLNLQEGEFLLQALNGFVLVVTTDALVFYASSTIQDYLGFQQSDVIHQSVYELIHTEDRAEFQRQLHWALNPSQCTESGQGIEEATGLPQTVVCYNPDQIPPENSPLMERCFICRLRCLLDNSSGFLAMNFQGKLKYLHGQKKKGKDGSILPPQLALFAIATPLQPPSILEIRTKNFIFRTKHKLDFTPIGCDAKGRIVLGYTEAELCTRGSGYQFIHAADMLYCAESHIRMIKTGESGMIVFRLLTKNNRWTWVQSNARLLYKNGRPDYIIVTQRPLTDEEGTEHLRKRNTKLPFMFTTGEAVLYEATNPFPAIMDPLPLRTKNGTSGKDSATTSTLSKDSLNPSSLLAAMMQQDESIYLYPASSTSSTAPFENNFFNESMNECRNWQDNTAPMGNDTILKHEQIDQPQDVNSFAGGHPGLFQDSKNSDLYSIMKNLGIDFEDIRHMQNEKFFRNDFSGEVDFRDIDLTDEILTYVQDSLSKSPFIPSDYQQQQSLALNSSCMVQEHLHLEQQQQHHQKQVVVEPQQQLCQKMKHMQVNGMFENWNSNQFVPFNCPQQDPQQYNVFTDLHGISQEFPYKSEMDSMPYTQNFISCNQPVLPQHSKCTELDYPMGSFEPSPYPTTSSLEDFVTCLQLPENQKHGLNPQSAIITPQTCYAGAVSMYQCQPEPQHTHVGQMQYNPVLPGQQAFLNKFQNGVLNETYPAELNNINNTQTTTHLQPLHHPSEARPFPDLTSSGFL
# Outline: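 Stably transfected human liver carcinoma cells (HG2L7.5c1; 20 DRE-firefly luciferase) were incubated 5 h, dosed, and kept 24 h at 37C. Agonism was scored from increased luciferase luminescence.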
# [6] = qHTS assay to identify small molecule that activate the aryl hydrocarbon receptor (AhR) signaling pathway - cell viability counter screen (AID 743086); further: nearly all actives have a fitted effect of over 45% in size; further: potency means the concentration at half of the fitted maximal effect
# Outline: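 Cytotoxicity counter screen: CellTiter-Fluor signal (30 min, 37 C) in 4000 HepG2 cells/well carrying the DRE-luciferase reporter, following 24 h compound exposure at 37 C.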
# [7] = target: Peroxisome proliferator-activated receptor gamma (Homo sapiens) (UniProt P37231); assay: qHTS assay to identify small molecule agonists of the peroxisome proliferator-activated receptor gamma (PPARg) signaling pathway (AID 743094; active means well fitted activation curve with a large enough effect in the signal ratio in the repeat runs, not every such curve was filed as active; inconclusive means weak or mixed curves, or effect the other way; inactive means no such curve, though single readings can be large or run the other way; the % refers to the signal ratio)
# Chain of Peroxisome proliferator-activated receptor gamma (Homo sapiens) (P37231 whole entry, looked up): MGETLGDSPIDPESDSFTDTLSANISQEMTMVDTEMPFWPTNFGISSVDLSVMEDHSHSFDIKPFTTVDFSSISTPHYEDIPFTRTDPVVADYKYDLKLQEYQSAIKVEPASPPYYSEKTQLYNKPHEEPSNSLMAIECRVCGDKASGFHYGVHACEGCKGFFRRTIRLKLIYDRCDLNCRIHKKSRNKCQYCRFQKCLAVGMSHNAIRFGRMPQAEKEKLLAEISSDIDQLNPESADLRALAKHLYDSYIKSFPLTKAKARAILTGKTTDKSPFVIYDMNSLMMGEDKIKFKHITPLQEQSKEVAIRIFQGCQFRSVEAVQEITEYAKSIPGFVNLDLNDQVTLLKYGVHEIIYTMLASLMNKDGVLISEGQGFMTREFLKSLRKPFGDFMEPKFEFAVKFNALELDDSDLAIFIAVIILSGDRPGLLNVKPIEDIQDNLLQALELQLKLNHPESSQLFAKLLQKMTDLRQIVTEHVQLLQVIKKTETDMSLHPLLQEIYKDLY
# Outline: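 Reporter activation was scored by fluorescence of cleaved LiveBLAzer B/G substrate (1 h, room temperature) in PPARg-bla HEK293H cells previously treated 17 h at 37C with DMSO-dissolved compounds.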
# [8] = qHTS assay for small molecule activators of the heat shock response signaling pathway - cell viability counter screen (AID 743209); further: nearly all actives have a fitted effect of over 50% in size; further: potency means the concentration at half of the fitted maximal effect
# Outline: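 Viability of HSE-bla HeLa cells is measured with CellTiter-Glo in the wells already used for the reporter read. Compound exposure lasts 5 h at 37 C, and luminescence is read after 30 min at room temperature.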
# [9] = qHTS assay for small molecule activators of the heat shock response signaling pathway (AID 743210; active means well fitted activation curve with a large enough effect in the signal ratio in the repeat runs, with a control signal flat, not every such curve was filed as active; inconclusive means weak or mixed curves; the % refers to the signal ratio; further: series mostly up to about 63 µM)
# Outline: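 Compound exposure lasted 5 h at 37 C in HeLa cells carrying a heat-shock-element-driven beta-lactamase reporter. Read-out: fluorescence intensity after 2.5 h room-temperature loading with LiveBLAzer B/G FRET substrate.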
# [10] = qHTS assay for small molecule agonists of the antioxidant response element (ARE) signaling pathway - cell viability counter screen (AID 743203; calls by dose curve; further: nearly all actives have a fitted effect of over 55% in size; further: potency means the concentration at half of the fitted maximal effect)
# Outline: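 Viability counter screen: stably transfected ARE-bla HepG2 line, 16 hrs compound exposure at 37C/5% CO2, ATP-based CellTiter-Glo luminescence measured in the reporter wells.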
# [11] = qHTS assay to identify small molecule agonists of the peroxisome proliferator-activated receptor delta (PPARd) signaling pathway - cell viability counter screen (AID 743211); further: nearly all actives have a fitted effect of over 55% in size; further: potency means the concentration at half of the fitted maximal effect
# Outline: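 In the same wells used for beta-lactamase reporter measurement, cytotoxicity is scored by CellTiter-Glo. HEK293H PPARd-bla cells receive compound for 17 h at 37C following a 5 h settling period.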
# [12] = qHTS assay to identify small molecule antagonists of the estrogen receptor alpha (ER-alpha) signaling pathway using the BG1 cell line (AID 743080; calls by dose curve;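 further: BG1 cells stimulated with 17beta-estradiol alongside compound; potency means the concentration at half of the fitted maximal effect; nearly all actives have a fitted effect of over 25% in size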)
# Outline: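 Endogenous full-length ER-alpha in BG1-Luc-4E2 cells drives a stably integrated 4×ERE luciferase gene; compounds were tested against 17beta-estradiol over 21.5 h, with luminescence and multiplexed viability fluorescence recorded.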
# [13] = target: Aromatase (Homo sapiens) (UniProt P11511); assay: qHTS assay to identify aromatase inhibitors (AID 743083); further: nearly all actives have a fitted effect of over 55% in size; further: potency means the concentration at half of the fitted maximal effect
# Chain of Aromatase (Homo sapiens) (P11511 whole entry, looked up): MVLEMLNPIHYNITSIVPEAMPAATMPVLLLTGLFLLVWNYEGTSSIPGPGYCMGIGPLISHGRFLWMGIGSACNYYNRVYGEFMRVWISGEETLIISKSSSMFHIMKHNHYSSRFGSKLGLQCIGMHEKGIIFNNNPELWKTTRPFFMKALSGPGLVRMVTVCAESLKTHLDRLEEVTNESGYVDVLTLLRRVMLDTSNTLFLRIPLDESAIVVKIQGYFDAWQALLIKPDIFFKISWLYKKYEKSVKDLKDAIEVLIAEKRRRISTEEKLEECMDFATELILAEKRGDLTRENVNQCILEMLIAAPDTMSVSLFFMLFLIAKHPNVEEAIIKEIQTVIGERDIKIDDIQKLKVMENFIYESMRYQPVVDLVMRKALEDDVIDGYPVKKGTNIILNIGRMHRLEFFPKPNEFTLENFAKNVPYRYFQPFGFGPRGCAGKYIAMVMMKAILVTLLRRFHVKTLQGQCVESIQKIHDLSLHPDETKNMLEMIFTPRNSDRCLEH
# [14] = qHTS assay to identify small molecule antagonists of the peroxisome proliferator-activated receptor gamma (PPARg) signaling pathway - cell viability counter screen (AID 743194); conditions: Potency: co-treated with 50 nM rosiglitazone unless noted; further: nearly all actives have a fitted effect of over 55% in size; further: potency means the concentration at half of the fitted maximal effect
# Outline: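 Viability was measured as CellTiter-Glo luminescence in GeneBLAzer PPARg UAS-bla HEK293H cells. These cells had been exposed 17 h at 37 C to compounds together with rosiglitazone at 50 nM final, with the beta-lactamase readout taken in the same wells.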
# [15] = qHTS assay for small molecule agonists of the antioxidant response element (ARE) signaling pathway (AID 743202; active means well fitted activation curve with a large enough effect in the signal ratio in the repeat runs, not every such curve was filed as active; inconclusive means weak or mixed curves, or effect the other way; inactive means no such curve, though single readings can be large or run the other way; the % refers to the signal ratio; further: potency means the concentration at half of the fitted maximal effect)
# Outline: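 After 16 hours of compound treatment at 37 C, HepG2 cells with a stably integrated ARE-driven beta-lactamase reporter were loaded 2 hours at room temperature with LiveBLAzer B/G FRET substrate and fluorescence intensity measured.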
# [16] = target: Peroxisome proliferator-activated receptor gamma (Homo sapiens) (UniProt P37231); assay: qHTS assay to identify small molecule antagonists of the peroxisome proliferator-activated receptor gamma (PPARg) signaling pathway (AID 743191; calls by dose curve; further: series mostly up to about 63 µM; nearly all actives have a fitted effect of over 30% in size)
# Outline: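 Beta-lactamase reporter under UAS control in HEK293H PPARg-bla cells; compound treatment 17 h at 37C. Read-out: fluorescence intensity after 1 h room-temperature incubation with LiveBLAzer B/G FRET substrate.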
# [17] = target: Estrogen receptor (Homo sapiens) (UniProt P03372); assay: qHTS assay to identify small molecule antagonists of the estrogen receptor alpha (ER-alpha) signaling pathway (AID 743069; active means well fitted curve in the direction sought with a large enough effect in the signal ratio in the repeat runs, not every such curve was filed as active; inconclusive means weak or mixed curves, or effect the other way; inactive means no such curve, though single readings can be large or run the other way; the % refers to the signal ratio; further: potency means the concentration at half of the fitted maximal effect)
# Chain of Estrogen receptor (Homo sapiens) (P03372 whole entry, looked up): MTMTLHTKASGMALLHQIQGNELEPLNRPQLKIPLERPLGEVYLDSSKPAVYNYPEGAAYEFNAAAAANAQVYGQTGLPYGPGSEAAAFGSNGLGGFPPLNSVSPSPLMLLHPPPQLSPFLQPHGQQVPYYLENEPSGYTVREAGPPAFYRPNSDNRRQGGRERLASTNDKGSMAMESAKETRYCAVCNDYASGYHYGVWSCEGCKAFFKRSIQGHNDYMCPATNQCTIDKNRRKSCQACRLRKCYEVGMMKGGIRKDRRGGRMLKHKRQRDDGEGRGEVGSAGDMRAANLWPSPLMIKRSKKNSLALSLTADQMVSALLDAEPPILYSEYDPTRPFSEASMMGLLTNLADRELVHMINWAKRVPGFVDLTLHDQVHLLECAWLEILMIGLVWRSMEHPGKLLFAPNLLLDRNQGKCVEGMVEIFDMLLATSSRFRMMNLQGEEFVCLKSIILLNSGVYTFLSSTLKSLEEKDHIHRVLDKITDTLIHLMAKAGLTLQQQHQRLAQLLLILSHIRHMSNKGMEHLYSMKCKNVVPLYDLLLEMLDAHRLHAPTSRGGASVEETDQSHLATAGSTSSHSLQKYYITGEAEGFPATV
# Outline: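 Antagonist mode: compounds in DMSO were co-added with 17beta-estradiol to ER-alpha-bla HEK293 cells (2% charcoal-stripped serum) and left 18 h at 37C. Reporter inhibition was measured as FRET fluorescence after 2 h LiveBLAzer substrate at room temperature.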
# [18] = target: Estrogen receptor (Homo sapiens) (UniProt P03372); assay: qHTS assay to identify small molecule agonists of the estrogen receptor alpha (ER-alpha) signaling pathway (AID 743075; calls by dose curve;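 further: HEK293 GripTite cells with ER-alpha and UAS-driven beta-lactamase reporter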)
compound,measurement,setting,value
CCOP(=S)(OCC)OC(Cl)C(Cl)(Cl)Cl (stereo not drawn),outcome,[1],inactive
same,Potency,[2],inactive
same,Potency,[3],inactive
same,Potency,[4],inactive
same,Potency,[5],inactive
same,Potency,[6],inactive
same,Potency,[7],inactive
same,Potency,[8],inactive
same,Potency,[9],inactive
COc1cccc2c1C(=O)c1c(O)c3c(c(O)c1C2=O)C[C@@](O)(C(=O)CO)CC3OC1CC(N2CCOC(OC)C2)C(O)C(C)O1 (stereo partly drawn),Potency,[10],9.44 µM (active)
same,Potency,[9],inactive
same,Potency,[11],inactive
Clc1ccc(CO/N=C(\Cn2ccnc2)c2ccc(Cl)cc2Cl)c(Cl)c1,Potency,[12],11.9 µM (active)
same,Potency,[3],inactive
same,Potency,[13],2.66 µM (active)
same,Potency,[4],inactive
same,Potency,[6],inactive
same,Potency,[7],inactive
same,Potency,[8],23.7 µM (active)
same,Potency,[11],inactive
O=[N+]([O-])O.O=[N+]([O-])O.[Cd],Potency,[2],inactive
same,Potency,[13],inactive
same,Potency,[5],inactive
same,Potency,[6],1.93 µM (active)
same,Potency,[14],155 nM (active)
same,Potency,[10],0.611 µM (active)
same,Potency,[8],inactive
same,Potency,[11],1.95 µM (active)
[Cl][Sb]([Cl])[Cl],outcome,[1],inactive
same,Potency,[2],inactive
same,Potency,[3],inactive
same,Potency,[13],inactive
same,Potency,[4],inactive
same,Potency,[5],inactive
same,Potency,[6],inactive
same,Potency,[7],inactive
same,Potency,[15],5.45 µM (active)
same,Potency,[10],inactive
same,Potency,[8],inactive
CN(C)C(=S)S,Potency,[2],inactive
same,Potency,[3],inactive
same,Potency,[13],8.81 µM (active) and 607 nM (active) and 1.72 µM (active)
same,Potency,[4],14 µM (active) and 764 nM (active) and 4.86 µM (active)
same,Potency,[5],inactive
same,Potency,[6],inactive and 21.7 µM (active)
same,Potency,[14],inactive
same,Potency,[10],inactive
same,Potency,[8],5 µM (active) and inactive and 2.19 µM (active)
same,Potency,[11],546 nM (active) and 5.49 µM (active)
CC1(C)[C@H](C(=O)O[C@H](C#N)c2cccc(Oc3ccccc3)c2)[C@@H]1/C=C(\Cl)C(F)(F)F,outcome,[1],inactive
same,Potency,[2],inactive
same,Potency,[3],inactive
same,Potency,[13],inactive
same,Potency,[4],inactive
same,Potency,[5],inactive
same,Potency,[6],inactive
same,Potency,[16],inactive
same,Potency,[14],inactive
same,Potency,[15],inactive
same,Potency,[8],inactive
CCOP(=O)(NC(C)C)Oc1ccc(SC)c(C)c1 (stereo not drawn),Potency,[4],inactive
same,Potency,[5],14.8 µM (active)
same,Potency,[7],inactive
same,Potency,[10],inactive
Nc1ccc(Cc2ccc(N)c(Cl)c2)cc1Cl,Potency,[17],4.22 µM [inconclusive] (active)
same,Potency,[2],inactive
same,Potency,[18],inactive
same,Potency,[3],inactive
same,Potency,[13],29.6 µM (active)
same,Potency,[6],inactive
same,Potency,[7],inactive
Oc1ccc2ccc3cccc4ccc1c2c34,Potency,[2],inactive
same,Potency,[3],inactive
same,Potency,[6],inactive
same,Potency,[8],inactive
same,Potency,[11],inactive
COc1ccc(N)cc1N,outcome,[1],inactive
same,Potency,[3],inactive
same,Potency,[13],12.6 µM (active) and 33 µM (active)
same,Potency,[4],12.6 µM (active)
same,Potency,[6],63.1 µM (active) and inactive
same,Potency,[14],21000 nM (active)
same,Potency,[10],19.9 µM (active) and 29.4 µM (active)
same,Potency,[8],8.01 µM (active)
CCCCCCCCCCCCCCCC[N+](C)(C)C,Potency,[2],21.3 µM (active) and 4.72 µM (active) and 49 µM (active)
same,Potency,[3],inactive
same,Potency,[13],16.8 µM (active) and 11.8 µM (active) and 30.6 µM (active)
same,Potency,[4],29.5 µM (active) and 68.6 µM (active)
same,Potency,[5],inactive
same,Potency,[6],inactive and 68.6 µM (active)
same,Potency,[14],18.8 µM (active) and 29.8 µM (active)
same,Potency,[10],29.5 µM (active) and 24.3 µM (active) and 29.8 µM (active)
same,Potency,[11],16.8 µM (active) and 38.9 µM (active) and 23.7 µM (active)
